In PubChem BioAssay (EPA / NIEHS):
“And” between values parts separate entries of the source, which are not always exact repeats. Identical values can stand only once. Results filed as inconclusive are left out. Where a structure was tested more than once in an assay, its records may differ in their call. The source made the active and inactive calls. The calls were made as follows, unless noted: active = hit-call score of the fitted dose curve at least 0.9, where 1 is the maximum; inactive = score below 0.9.

How the values were obtained:
[1] = target: Retinoic acid receptor RXR-alpha (Homo sapiens) (UniProt P19793); test: ATG_RXRa_TRANS: Attagene TRANS-FACTORIAL HepG2 Assay for human Retinoid X Receptor alpha (RXRa) (AID 2283012; active = hit-call score of the fitted dose curve at least 0.9, where 1 is the maximum)
Summary of the method: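 Cells (HepG2) carried transiently transfected GAL4-responsive reporter units. Following a 24 h chemical incubation, reporter mRNA induction was read via RT-PCR fragment analysis; DMSO served as negative control and baseline.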

[2] = target: human Retinoid X Receptor beta (RXRb), RXRB (gene 6257) (UniProt P28702); test: ATG_RXRb_TRANS: Attagene TRANS-FACTORIAL HepG2 Assay for human Retinoid X Receptor beta (RXRb) (AID 2283013; active = hit-call score of the fitted dose curve at least 0.9, where 1 is the maximum)
Summary of the method: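 Multiplexed TRANS reporter assay in HepG2; 24 h dosing; reporter mRNA by RT-PCR/CE fluorescence; gain-of-signal relative to DMSO.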

[3] = target: human Thyroid Receptor alpha (THRa1), THRA (gene 7067) (UniProt P10827); test: ATG_THRa1_TRANS: Attagene TRANS-FACTORIAL HepG2 Assay for human Thyroid Receptor alpha (THRa1) (AID 2283014; active = hit-call score of the fitted dose curve at least 0.9, where 1 is the maximum)
Summary of the method: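 Transcripts from GAL4-UAS-driven reporters, measured after 24 h compound exposure by RT-PCR plus capillary electrophoresis of 6-FAM-labeled fragments, were fitted for gain of signal relative to DMSO. Cells: transiently transfected HepG2 expressing NR-Gal4 chimeras.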

[4] = read-out: E-selectin (Homo sapiens) (UniProt P16581); test: BSK_3C_Eselectin: BioMAP Diversity Plus: 3C Assay for Eselectin Biomarker Activity (AID 2283015); conditions: primary human endothelial cells (HUVEC); actives raise or lower the signal;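 also: cell surface E-selectin protein quantified by ELISA 24 h after dosing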
Summary of the method: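 E-selectin ELISA readout, fitted bidirectionally relative to DMSO, taken 24 h post-dosing in HUVEC cultures of the 3C system. Overt cytotoxicity tracked with sulforhodamine B staining of parallel wells.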

[5] = read-out: Interleukin-1 alpha (IL1a), IL1A (gene 3552); test: BSK_BE3C_IL1a: BioMAP Diversity Plus: BE3C Assay for Interleukin-1 alpha (IL1a) Biomarker Activity (AID 2283016); conditions: primary human bronchial epithelial cells; actives raise or lower the signal
Summary of the method: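 Cultures of primary human bronchial epithelial cells receive test chemical. After 24 h, IL-1a is quantified by ELISA, while parallel wells are fixed in TCA and SRB-stained for total protein. Changes in either direction are fitted relative to DMSO.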

[6] = read-out: Monocyte Chemoattractant Protein-1 (MCP1), CCL2 (gene 6347); test: BSK_3C_MCP1: BioMAP Diversity Plus: 3C Assay for Monocyte Chemoattractant Protein-1 (MCP1) Biomarker Activity (AID 2283017); conditions: primary human endothelial cells (HUVEC); actives raise or lower the signal
Summary of the method: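 MCP-1 was measured by ELISA 24 h after dosing in primary HUVEC 3C cultures and fitted in both directions relative to DMSO; cytotoxicity was checked by SRB total-protein staining in parallel wells.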

[7] = read-out: Human Leukocyte Antigen - DR isotype (HLADR), HLA-DRA (gene 3122); test: BSK_3C_HLADR: BioMAP Diversity Plus: 3C Assay for Human Leukocyte Antigen - DR isotype (HLADR) Biomarker Activity (AID 2283019); conditions: primary human endothelial cells (HUVEC); actives raise or lower the signal;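 as to outcome: ELISA of cell-surface HLA-DR on HUVEC 24 h after dosing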
Summary of the method: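 Bidirectional fitting against DMSO was applied to the HLA-DR ELISA signal from human umbilical vein endothelial cells, 24 h post-dose. Cytotoxicity came from parallel SRB total-protein staining; 3C proliferation was counted by SRB at 48 h.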

[8] = read-out: Monokine induced gamma interferon (MIG), CXCL9 (gene 4283); test: BSK_3C_MIG: BioMAP Diversity Plus: 3C Assay for Monokine induced gamma interferon (MIG) Biomarker Activity (AID 2283021); conditions: primary human endothelial cells (HUVEC); actives raise or lower the signal
Summary of the method: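 After 24 h of treatment, human umbilical vein endothelial cultures (3C system) had their MIG biomarker level determined by ELISA, with DMSO serving as negative control.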

[9] = target: human Vitamin D Receptor (VDR), VDR (gene 7421) (UniProt P11473); test: ATG_VDR_TRANS: Attagene TRANS-FACTORIAL HepG2 Assay for human Vitamin D Receptor (VDR) (AID 2283022; active = hit-call score of the fitted dose curve at least 0.9, where 1 is the maximum)
Summary of the method: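 Transactivation by an exogenous VDR-Gal4 chimera in transiently transfected HepG2 cells was measured as reporter transcript level 24 hours after chemical treatment. RT-PCR products were analysed by capillary electrophoresis and fitted in the positive direction relative to DMSO.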

[10] = BSK_3C_SRB: Viability Assessment in the BioMAP Diversity Plus: 3C Assay (AID 2283023); conditions: primary human endothelial cells (HUVEC);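 also: fitted both ways against DMSO so a hit may be signal rise or drop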
Summary of the method: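 Cytotoxicity readout in parallel HUVEC 3C cultures: after 24 h compound exposure, cells fixed with 10% TCA, stained with 0.1% SRB and read at 560 nm. Gain or loss relative to DMSO fitted.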

[11] = read-out: Matrix Metallopeptidase 1 (MMP1), MMP1 (gene 4312); test: BSK_BE3C_MMP1: BioMAP Diversity Plus: BE3C Assay for Matrix Metallopeptidase 1 (MMP1) Biomarker Activity (AID 2283024); conditions: primary human bronchial epithelial cells; actives raise or lower the signal
Summary of the method: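 Dose cells, wait 24 h, run MMP1 ELISA; cells are human bronchial epithelial primaries. Both increases and decreases relative to DMSO counted.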

[12] = BSK_3C_Vis: BioMAP Diversity Plus: 3C Assay for Morphology Visualization (AID 2283025); conditions: primary human endothelial cells (HUVEC);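 also: fitted both ways so gain or loss versus DMSO counts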;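 as to AC50: light microscopy image of cell morphology used as background control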
Summary of the method: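 Endothelial cells from human umbilical vein were treated with test chemicals for 24 h and inspected by light microscopy for changes in cell conformation.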

[13] = read-out: Pselectin, SELP (gene 6403); test: BSK_4H_Pselectin: BioMAP Diversity Plus: 4H Assay for Pselectin Biomarker Activity (AID 2283026); conditions: primary human endothelial cells (HUVEC); actives raise or lower the signal
Summary of the method: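 Human vascular endothelium from umbilical vein; P-selectin measured by ELISA at 24 h post-dose, with cytotoxicity checked by sulforhodamine B total-protein staining in parallel cultures (0.1% SRB after 10% TCA fixation, read at 560 nm).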

[14] = BSK_4H_SRB: Viability Assessment in the BioMAP Diversity Plus: 4H Assay (AID 2283027); conditions: primary human endothelial cells (HUVEC);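 also: cells exposed to compound for 24 h before staining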;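 as to AC50: curves fitted both ways versus DMSO so AC50 may be loss or gain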
Summary of the method: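 Human umbilical vein endothelial cells were dosed with chemical and, after 24 h, fixed with 10% TCA, stained with 0.1% sulforhodamine B, and read at 560 nm to give total protein as a cytotoxicity measure. Bidirectional fitting relative to DMSO control.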

[15] = BSK_BE3C_SRB: Viability Assessment in the BioMAP Diversity Plus: BE3C Assay (AID 2283028); conditions: primary human bronchial epithelial cells
Summary of the method: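 Cytotoxicity read-out: SRB (0.1%) staining of TCA-fixed (10%) human lung bronchial epithelial cells, absorbance 560 nm, 24 h post-dosing. Curves fitted both directions relative to DMSO.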

[16] = read-out: Thrombomodulin, THBD (gene 7056); test: BSK_3C_Thrombomodulin: BioMAP Diversity Plus: 3C Assay for Thrombomodulin Biomarker Activity (AID 2283029); conditions: primary human endothelial cells (HUVEC); actives raise or lower the signal
Summary of the method: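 Thrombomodulin ELISA, human primary HUVEC, 24 h post-dose; data fitted in both directions relative to DMSO.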

[17] = read-out: Urokinase-type plasminogen activator receptor (uPAR), PLAUR (gene 5329); test: BSK_4H_uPAR: BioMAP Diversity Plus: 4H Assay for Urokinase-type plasminogen activator receptor (uPAR) Biomarker Activity (AID 2283030); conditions: primary human endothelial cells (HUVEC); actives raise or lower the signal
Summary of the method: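 uPAR level read by ELISA on HUVEC cultures (BioMAP 4H) 24 h post-dosing, analyzed for gain or loss relative to DMSO. Parallel SRB staining assessed overt cytotoxicity.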

[18] = target: human RAR-related Orphan Receptor gamma (RORg), RORC (gene 6097) (UniProt P51449); test: ATG_RORg_TRANS: Attagene TRANS-FACTORIAL HepG2 Assay for human RAR-related Orphan Receptor gamma (RORg) (AID 2283011; active = hit-call score of the fitted dose curve at least 0.9, where 1 is the maximum;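 as to AC50: potency for induction of reporter transcripts above DMSO so activators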)
Summary of the method: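 Reporter transcripts from a transfected RORg-GAL4 chimera in HepG2 cells were quantified 24 h after dosing by RT-PCR, 6-FAM labelling, HpaI digestion and capillary electrophoresis; increases over DMSO baseline were fitted.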

[19] = read-out: Monocyte Chemoattractant Protein-1 (MCP1), CCL2 (gene 6347); test: BSK_4H_MCP1: BioMAP Diversity Plus: 4H Assay for Monocyte Chemoattractant Protein-1 (MCP1) Biomarker Activity (AID 2283018); conditions: primary human endothelial cells (HUVEC); actives raise or lower the signal
Summary of the method: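 Readout: MCP-1 ELISA on compound-treated HUVEC, sampled 24 h post-dosing. Baseline and negative control DMSO; bidirectional fit. Overt toxicity checked alongside by sulforhodamine B protein staining at time of biomarker measurement.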

Chain of Retinoic acid receptor RXR-alpha (Homo sapiens) (P19793 whole entry, looked up, the tested form may be a part): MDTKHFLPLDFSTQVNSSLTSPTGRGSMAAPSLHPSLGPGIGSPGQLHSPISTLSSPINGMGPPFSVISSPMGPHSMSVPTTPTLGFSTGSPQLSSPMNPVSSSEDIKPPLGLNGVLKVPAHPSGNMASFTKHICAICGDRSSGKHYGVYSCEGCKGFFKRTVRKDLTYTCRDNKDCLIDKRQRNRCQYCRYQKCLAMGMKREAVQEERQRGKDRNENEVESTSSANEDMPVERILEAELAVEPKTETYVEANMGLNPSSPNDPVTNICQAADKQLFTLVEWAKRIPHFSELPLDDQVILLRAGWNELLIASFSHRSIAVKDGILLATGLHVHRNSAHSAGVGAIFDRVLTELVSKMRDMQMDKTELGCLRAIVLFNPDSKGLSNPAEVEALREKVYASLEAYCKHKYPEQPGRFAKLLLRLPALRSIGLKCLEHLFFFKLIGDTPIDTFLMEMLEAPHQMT
Chain of human Thyroid Receptor alpha (THRa1), THRA (gene 7067) (P10827 whole entry, looked up, the tested form may be a part): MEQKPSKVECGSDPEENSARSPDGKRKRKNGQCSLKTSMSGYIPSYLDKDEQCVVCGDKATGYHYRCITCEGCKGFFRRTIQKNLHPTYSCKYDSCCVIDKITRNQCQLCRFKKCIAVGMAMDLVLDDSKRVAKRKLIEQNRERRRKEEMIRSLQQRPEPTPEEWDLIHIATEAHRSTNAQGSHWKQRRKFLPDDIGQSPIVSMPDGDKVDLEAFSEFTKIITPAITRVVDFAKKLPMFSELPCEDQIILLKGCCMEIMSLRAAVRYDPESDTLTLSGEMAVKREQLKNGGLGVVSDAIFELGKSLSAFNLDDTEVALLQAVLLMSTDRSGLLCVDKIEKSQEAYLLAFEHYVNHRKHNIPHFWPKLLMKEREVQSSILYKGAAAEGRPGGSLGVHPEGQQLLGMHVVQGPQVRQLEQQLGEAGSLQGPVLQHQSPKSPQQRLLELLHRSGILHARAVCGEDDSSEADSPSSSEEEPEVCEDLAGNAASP
Chain of E-selectin (Homo sapiens) (P16581 whole entry, looked up): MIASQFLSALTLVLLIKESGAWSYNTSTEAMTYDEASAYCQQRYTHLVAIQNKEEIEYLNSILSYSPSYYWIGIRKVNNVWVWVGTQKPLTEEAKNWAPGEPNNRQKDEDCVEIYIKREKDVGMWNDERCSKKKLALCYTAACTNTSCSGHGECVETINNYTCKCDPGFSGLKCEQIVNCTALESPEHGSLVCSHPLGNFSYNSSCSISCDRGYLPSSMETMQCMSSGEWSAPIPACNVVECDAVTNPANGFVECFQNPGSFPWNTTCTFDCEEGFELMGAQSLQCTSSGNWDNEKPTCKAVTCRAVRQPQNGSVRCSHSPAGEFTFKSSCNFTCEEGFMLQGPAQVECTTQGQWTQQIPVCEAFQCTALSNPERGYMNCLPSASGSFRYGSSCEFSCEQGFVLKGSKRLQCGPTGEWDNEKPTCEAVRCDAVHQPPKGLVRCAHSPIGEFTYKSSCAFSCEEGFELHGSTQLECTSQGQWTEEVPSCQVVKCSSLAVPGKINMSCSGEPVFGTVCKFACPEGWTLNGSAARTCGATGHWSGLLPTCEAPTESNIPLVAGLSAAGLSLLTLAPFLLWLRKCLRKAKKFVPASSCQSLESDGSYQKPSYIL
Chain of human Vitamin D Receptor (VDR), VDR (gene 7421) (P11473 whole entry, looked up, the tested form may be a part): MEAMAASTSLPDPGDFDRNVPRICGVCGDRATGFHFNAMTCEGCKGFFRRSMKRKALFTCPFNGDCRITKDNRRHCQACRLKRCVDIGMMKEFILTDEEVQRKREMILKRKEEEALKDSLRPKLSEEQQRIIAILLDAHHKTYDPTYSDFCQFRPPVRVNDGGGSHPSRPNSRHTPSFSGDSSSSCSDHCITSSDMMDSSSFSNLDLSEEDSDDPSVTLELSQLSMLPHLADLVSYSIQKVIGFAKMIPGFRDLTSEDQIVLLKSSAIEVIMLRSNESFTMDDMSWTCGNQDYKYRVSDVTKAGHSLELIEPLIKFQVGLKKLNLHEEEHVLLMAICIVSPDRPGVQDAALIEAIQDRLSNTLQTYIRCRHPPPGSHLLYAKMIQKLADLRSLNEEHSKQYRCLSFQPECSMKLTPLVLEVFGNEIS
Chain of human RAR-related Orphan Receptor gamma (RORg), RORC (gene 6097) (P51449 whole entry, looked up, the tested form may be a part): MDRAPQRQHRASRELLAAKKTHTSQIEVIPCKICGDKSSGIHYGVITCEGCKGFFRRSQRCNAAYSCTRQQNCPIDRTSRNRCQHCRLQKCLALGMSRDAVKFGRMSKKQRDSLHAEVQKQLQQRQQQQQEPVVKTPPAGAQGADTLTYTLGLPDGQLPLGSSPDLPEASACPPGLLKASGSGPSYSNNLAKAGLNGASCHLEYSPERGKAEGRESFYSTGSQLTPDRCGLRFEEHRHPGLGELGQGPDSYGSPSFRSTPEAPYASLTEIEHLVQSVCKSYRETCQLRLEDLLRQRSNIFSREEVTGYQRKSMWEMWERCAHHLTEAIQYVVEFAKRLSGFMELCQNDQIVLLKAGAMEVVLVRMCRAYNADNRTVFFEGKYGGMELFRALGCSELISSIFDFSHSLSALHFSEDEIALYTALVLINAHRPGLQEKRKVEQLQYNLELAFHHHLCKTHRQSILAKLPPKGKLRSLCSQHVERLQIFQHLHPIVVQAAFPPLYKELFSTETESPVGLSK
Chain of human Retinoid X Receptor beta (RXRb), RXRB (gene 6257) (P28702 whole entry, looked up): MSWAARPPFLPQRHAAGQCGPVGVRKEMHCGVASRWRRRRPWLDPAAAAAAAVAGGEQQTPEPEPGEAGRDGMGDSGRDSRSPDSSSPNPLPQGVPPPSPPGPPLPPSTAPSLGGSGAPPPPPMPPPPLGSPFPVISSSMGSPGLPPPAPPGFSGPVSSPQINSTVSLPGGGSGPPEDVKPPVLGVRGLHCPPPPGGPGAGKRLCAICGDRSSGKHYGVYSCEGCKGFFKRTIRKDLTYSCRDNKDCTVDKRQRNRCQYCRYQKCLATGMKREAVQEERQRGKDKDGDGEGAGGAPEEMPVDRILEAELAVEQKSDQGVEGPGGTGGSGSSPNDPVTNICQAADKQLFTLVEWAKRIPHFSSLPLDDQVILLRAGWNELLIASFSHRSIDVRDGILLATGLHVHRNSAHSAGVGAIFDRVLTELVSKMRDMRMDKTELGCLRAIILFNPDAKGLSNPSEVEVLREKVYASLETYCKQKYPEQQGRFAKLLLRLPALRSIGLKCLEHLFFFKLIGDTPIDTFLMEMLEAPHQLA

For `CC1(C)NC(=O)N(c2ccc([N+](=O)[O-])c(C(F)(F)F)c2)C1=O`, the outcome [1] was “inactive”, the outcome [2] was “inactive” and the outcome [3] was “inactive”. The outcome [4] was “inactive”, the outcome [5] was “inactive” and the outcome [6] was “inactive”. The outcome [7] was “inactive”, the outcome [8] was “inactive” and the outcome [9] was “inactive”. The outcome [10] was “inactive”, the outcome [11] was “inactive” and the outcome [12] was “inactive”. For the same compound, the outcome [13] was “inactive”, the outcome [14] was “inactive” and the outcome [15] was “inactive”. The outcome [16] was “inactive” and the outcome [17] was “inactive”.

With `O=c1c(-c2ccc(O)cc2)coc2cc(O)cc(O)c12` the AC50 [18] was 26.5 µM (active), the outcome [18] was “inactive” and the outcome [1] was “inactive”. For the same compound, the AC50 [2] was 25.2 µM (active) and 27.2 µM (active), the outcome [2] was “inactive” and the outcome [3] was “inactive”. The outcome [4] was “inactive”, the AC50 [6] was 25.3 µM (active) and the AC50 [19] was 8.42 µM (active). For the same compound, the AC50 [7] was 21.1 µM (active), the outcome [8] was “inactive” and the outcome [9] was “inactive”. For the same compound, the AC50 [10] was 25.8 µM (active), the AC50 [11] was 15.3 µM (active) and the AC50 [12] was 39 µM (active). The AC50 [13] was 17.1 µM (active), the AC50 [14] was 14.7 µM (active) and the outcome [15] was “inactive”. For the same compound, the outcome [16] was “inactive” and the AC50 [17] was 14.1 µM (active).

For `CCCC(=O)OCCC(C)C`, the outcome [18] was “inactive”, the outcome [3] was “inactive” and the outcome [4] was “inactive”. For the same compound, the outcome [5] was “inactive”, the outcome [6] was “inactive” and the outcome [7] was “inactive”. The outcome [8] was “inactive”, the outcome [9] was “inactive” and the outcome [10] was “inactive”. The outcome [11] was “inactive”, the outcome [12] was “inactive” and the outcome [13] was “inactive”. For the same compound, the outcome [14] was “inactive”, the outcome [15] was “inactive” and the outcome [16] was “inactive”. For the same compound, the outcome [17] was “inactive”.
